Experiment [1] is described as follows: qHTS RealTime-Glo MT Cell Viability Assay in HEK293 cells - 24 hour (AID 1224886). Note: nearly all actives have a fitted effect of over 50% in size. Note: potency is the fitted concentration of half-maximal effect. In a few lines: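 Assay medium contained NanoLuc luciferase plus cell-permeant prosubstrate, added with HEK293 cells at 600 cells/well. After 5 h at 37 C/5% CO2 compounds were added; plates stayed at 37 C for 40 h with serial luminescence reads.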
A general note: Quantitative high-throughput screening tests each substance at several concentrations.

A short description of experiment [2]: qHTS RealTime-Glo MT Cell Viability Assay in HEK293 cells - 8 hour (AID 1224887). Note: top concentration of the series differs between compounds; nearly all actives have a fitted effect of over 50% in size. In a few lines:
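Nonlytic bioluminescent viability monitoring. HEK293 at 600 cells/well with reagent; 5 h settle; compound transfer by pintool; plates held at 37 C and read at set time points.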

A short description of experiment [3]: A CellTox Green Cytotoxicity Assay to monitor cytotoxicity in HEK293 cells - 16 hour (AID 1224888). Note: nearly all actives have a fitted effect of over 35% in size. In a few lines: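 Cytotoxicity was tracked continuously in HEK293 cells by a DNA-binding dye excluded from viable cells. Compounds were transferred in DMSO 5 h after seeding; fluorescence was recorded at intervals up to 40 h.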
The nature of experiment [4]: qHTS assay to identify small molecule antagonists of the estrogen receptor alpha (ER-alpha) signaling pathway using the BG1 cell line in the presence of 0.1 nM 17-beta-estradiol - cell viability counter screen (AID 1259241). Note: nearly all actives have a fitted effect of over 40% in size. In a few lines:
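In this screen, hormone-deprived VM7Luc4E2 cells were seeded at 4,000 per well, dosed with compound and 0.1 nM estradiol final, and incubated 22 hr at 37C and 5% CO2; fluorogenic live-cell protease signal reported viability.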

A short description of experiment [5]: qHTS assay to identify small molecule antagonists of the androgen receptor (AR) signaling pathway using the MDA cell line in the presence of 0.5 nM R1881 - cell viability counter screen (AID 1259242). Note: nearly all actives have a fitted effect of over 45% in size. In a few lines: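 Cytotoxicity toward MDA-kb2 cells is measured by CellTiter-Fluor live-cell protease fluorescence after 16 hr compound exposure at 37C in the presence of 0.5 nM R1881 stimulator.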

Experiment [6] has as its target Estrogen receptor (Homo sapiens) (UniProt P03372). Put plainly: qHTS assay to identify small molecule antagonists of the estrogen receptor alpha (ER-alpha) signaling pathway using the BG1 cell line in the presence of 0.1 nM 17-beta-estradiol (AID 1259244). Note: nearly all actives have a fitted effect of over 50% in size. Note: potency is the fitted concentration of half-maximal effect. In a few lines: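 After 5 days in hormone-depleted medium (charcoal-stripped serum, no phenol red), VM7Luc4E2 cells were seeded, incubated 24 h, then co-treated with compound and 0.1 nM (final) estradiol for 22 h before luminescence detection.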

A short description of experiment [7]: qHTS assay to identify small molecule phospholipidosis (PLD) inducers (AID 1259344; active = well fitted curve in the direction sought with a large enough effect; an effect the other way counts as inactive or inconclusive). In a few lines: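 Quantitative HTS in HepG2: compound plus LipidTOX Red dye for 24 h, paraformaldehyde fixation with Hoechst 33342, widefield high-content imaging; amiodarone as positive and DMSO as negative control.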
Experiment [8] can be described thus: A CellTox Green Cytotoxicity Assay to monitor cytotoxicity in HepG2 cells - 8 hour (AID 1224890). Note: nearly all actives have a fitted effect of over 45% in size. In a few lines:
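Real-time, homogeneous cytotoxicity readout: dead-cell DNA staining by CellTox Green in HepG2 monolayers, fluorescence measured at timed intervals up to 40 h of continuous compound exposure.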

Experiment [9] is described as follows: qHTS RealTime-Glo MT Cell Viability Assay in HepG2 cells - 0 hour (AID 1224889). Note: nearly all actives have a fitted effect of over 50% in size. In a few lines:
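qHTS, HepG2, 600 cells/well, RealTime-Glo (NanoLuc + prosubstrate) added with cells; 5 h preincubation; DMSO compound addition; 37 C; luminescence at 0/8/16/24/32/40 h.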

In experiment [10] the target is Androgen receptor (Homo sapiens) (UniProt P10275). Briefly: qHTS assay to identify small molecule antagonists of the androgen receptor (AR) signaling pathway using the MDA cell line in the presence of 0.5 nM R1881 (AID 1259243). Note: nearly all actives have a fitted effect of over 50% in size. Note: potency is the fitted concentration of half-maximal effect. In a few lines:
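Steps: seed MDA-kb2 cells, incubate 5 hr at 37C; pin-transfer compounds in DMSO; add R1881 to 0.5 nM final; incubate 16 hr; add ONE-Glo, wait 30 min at room temperature; read luminescence.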

Structures are written as SMILES. Records with an inconclusive call do not appear. Where a structure was tested more than once in an assay, its records may differ in their call. Active and inactive are the calls of the source. Unless noted, calls come from the whole dose curve; as a rule, active = well fitted curve in the direction sought with a large enough effect in the repeat runs; inconclusive = weak or mixed curves; inactive = no such curve, though single readings can be large; an effect the other way counts as inactive or inconclusive.

In PubChem BioAssay (Tox21) one finds Potency and outcome data, which are given here for 29 compounds.

Chain of Estrogen receptor (Homo sapiens) (P03372 whole entry, looked up): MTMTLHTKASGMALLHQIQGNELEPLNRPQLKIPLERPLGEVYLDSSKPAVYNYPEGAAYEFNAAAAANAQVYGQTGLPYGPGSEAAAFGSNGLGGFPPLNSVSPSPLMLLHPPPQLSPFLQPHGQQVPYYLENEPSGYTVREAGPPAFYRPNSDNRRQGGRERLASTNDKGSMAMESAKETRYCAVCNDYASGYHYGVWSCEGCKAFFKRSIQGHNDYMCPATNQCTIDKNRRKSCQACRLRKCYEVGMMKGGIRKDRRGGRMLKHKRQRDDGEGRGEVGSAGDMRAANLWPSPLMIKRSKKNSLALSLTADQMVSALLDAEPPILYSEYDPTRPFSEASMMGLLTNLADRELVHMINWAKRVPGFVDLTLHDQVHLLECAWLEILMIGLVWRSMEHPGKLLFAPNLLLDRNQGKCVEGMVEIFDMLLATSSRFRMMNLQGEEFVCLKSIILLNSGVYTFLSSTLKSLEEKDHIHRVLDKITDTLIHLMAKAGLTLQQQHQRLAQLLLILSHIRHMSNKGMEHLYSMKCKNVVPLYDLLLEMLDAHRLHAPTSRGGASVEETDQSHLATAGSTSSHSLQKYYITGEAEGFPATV
Chain of Androgen receptor (Homo sapiens) (P10275 whole entry, looked up): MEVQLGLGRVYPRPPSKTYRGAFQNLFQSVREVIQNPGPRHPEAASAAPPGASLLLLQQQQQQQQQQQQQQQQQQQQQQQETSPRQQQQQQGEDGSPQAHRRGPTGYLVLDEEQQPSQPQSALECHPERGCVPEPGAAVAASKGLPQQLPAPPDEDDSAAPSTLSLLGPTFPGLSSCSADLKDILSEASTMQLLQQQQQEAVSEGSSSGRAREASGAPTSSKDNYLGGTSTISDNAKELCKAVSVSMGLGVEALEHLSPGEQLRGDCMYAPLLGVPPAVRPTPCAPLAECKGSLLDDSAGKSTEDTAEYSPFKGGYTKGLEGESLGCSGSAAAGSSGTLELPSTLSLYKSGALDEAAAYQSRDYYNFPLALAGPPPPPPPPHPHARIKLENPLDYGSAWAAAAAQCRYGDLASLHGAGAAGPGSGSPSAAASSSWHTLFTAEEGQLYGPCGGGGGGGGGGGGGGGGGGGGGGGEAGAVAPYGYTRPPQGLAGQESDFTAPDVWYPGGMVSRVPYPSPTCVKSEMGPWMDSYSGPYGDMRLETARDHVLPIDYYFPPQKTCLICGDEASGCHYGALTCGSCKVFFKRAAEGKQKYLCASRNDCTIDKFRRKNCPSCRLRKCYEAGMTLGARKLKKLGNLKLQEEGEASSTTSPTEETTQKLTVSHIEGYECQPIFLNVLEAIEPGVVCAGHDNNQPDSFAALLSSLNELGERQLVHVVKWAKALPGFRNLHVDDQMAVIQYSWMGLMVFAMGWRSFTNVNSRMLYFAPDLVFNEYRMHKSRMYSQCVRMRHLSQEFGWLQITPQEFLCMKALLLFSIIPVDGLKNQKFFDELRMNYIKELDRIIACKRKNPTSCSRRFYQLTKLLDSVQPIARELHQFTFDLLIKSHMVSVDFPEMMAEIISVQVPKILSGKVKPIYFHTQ

With `CC1=CCC2CC1C2(C)C` (stereo not given), the Potency entry in experiment [1], in experiment [2], in experiment [4] and in experiment [6] was “inactive” each time. In addition, the compound was classed as inactive in [3], in experiment [5] and in [7].

With `Cc1cccnc1`, the Potency result in experiment [1], in [2], in [8] and in [4] was “inactive” in each case. Further, the compound was classed as inactive in experiment [3] and in experiment [5].

On to `CCCCOC(=O)COc1ccc(Cl)cc1Cl`, for which the Potency entry in experiment [1], in experiment [2], in [8] and in experiment [4] was “inactive” throughout. The outcome in [3] and in experiment [5] was inactive.

In the case of `CCCCCCCCCCCCCCO`, the Potency entry in [1], in [2], in experiment [8], in experiment [4] and in experiment [6] was “inactive” each time. Moreover, the compound was called inactive in experiment [3] and in experiment [5].

With `O=C(O)c1cc(=O)c2c(OCC(O)COc3cccc4oc(C(=O)O)cc(=O)c34)cccc2o1`, the Potency result in [1], in experiment [2], in experiment [9] and in [6] was “inactive” each time. In addition, the result in experiment [3], in experiment [5] and in experiment [7] was inactive.

Consider `O=[N+]([O-])c1ccc(/C=C/c2ccc([N+](=O)[O-])cc2S(=O)(=O)O)c(S(=O)(=O)O)c1`, for which the Potency result in experiment [1], in [2], in experiment [8], in [4] and in experiment [6] was “inactive” in each case. Besides, the compound was classed as inactive in experiment [3] and in experiment [5].

Take `CCCCCCOCCO`: the Potency entry in [1], in experiment [2], in experiment [4] and in [6] was “inactive” in each case. Further, the result in [3] and in [5] was inactive.

In the case of `C[C@H]1C[C@@H]2[C@H]([C@@H](O)C[C@@]3(C)[C@H]2CC[C@]3(O)C(=O)CO)[C@@]2(C)C=CC(=O)C=C12`, the Potency entry in [1], in experiment [2], in [8], in experiment [4] and in [10] was “inactive” throughout. The compound was classed as inactive in experiment [3], in [5] and in experiment [7].

For `C=CCNC(N)=S`, the Potency entry in [1], in experiment [2], in experiment [8] and in experiment [4] was “inactive” each time. In addition, the compound was called inactive in experiment [3], in experiment [5] and in experiment [7].

`CC1=CC(=O)NS(=O)(=O)O1`: the Potency entry in experiment [1], in experiment [2], in experiment [8] and in [4] was “inactive” each time. For the same compound, the compound was called inactive in experiment [3], in experiment [5] and in experiment [7].

As to `c1ccc2c(c1)ccc1ccccc12`, the Potency entry in experiment [1], in [2], in [9], in experiment [8], in experiment [4] and in [6] was “inactive” throughout. The outcome in [5] was inactive. The Potency in experiment [10] is 17.2 µM (active).

Take `O=c1[nH]c(=O)n([C@H]2C[C@H](O)[C@@H](CO)O2)cc1Br`: the Potency entry in [1], in experiment [2] and in experiment [6] was “inactive” each time. Besides, the outcome in experiment [3], in experiment [5] and in experiment [7] was inactive.

`COc1ccc2cc([C@H](C)C(=O)O)ccc2c1`: the Potency result in experiment [1], in experiment [2] and in experiment [8] was “inactive” throughout. Also, the compound was classed as inactive in experiment [3], in experiment [5] and in experiment [7].

As for `CCCCCCCC(=O)OC`, the Potency entry in experiment [1], in experiment [2], in experiment [9] and in [6] was “inactive” throughout. Further, the call in [3] and in experiment [5] was inactive.

Regarding `C=C(C)C(=O)O[C@H]1C[C@@H]2CC[C@@]1(C)C2(C)C`, the Potency in [1] was 15.4 µM (active) and inactive; in experiment [6] it was 2.71 µM (active) and inactive. Further, the Potency result in experiment [2] and in experiment [9] was “inactive” in each case. Further, the result in [3] and in experiment [5] was inactive.

In the case of `OCc1cccnc1`, the Potency result in experiment [1], in [2], in [8] and in experiment [6] was “inactive” in each case. The compound was called inactive in experiment [3], in experiment [5] and in [7].

Consider `CCN(CC)c1ccc(C(=O)c2ccccc2C(=O)O)c(O)c1`, for which the Potency result in [1], in [2], in experiment [9], in experiment [8], in experiment [4] and in experiment [6] was “inactive” throughout. Further, the outcome in [5] was inactive.

For `CC(=O)CC(=O)Nc1ccccc1`, the Potency entry in [1], in [2], in [9], in experiment [8] and in experiment [4] was “inactive” each time. In addition, in [5], the outcome was inactive.

As to `CCC(O)OCCCOC` (stereo not given), the Potency entry in [1], in [2], in experiment [8] and in experiment [4] was “inactive” throughout. The outcome in experiment [3] and in experiment [5] was inactive.

For `CC1CCC2CC1C2(C)C` (stereo not given), the Potency entry in experiment [1], in experiment [2], in experiment [9], in experiment [8] and in experiment [4] was “inactive” throughout. In experiment [5], the result was inactive.

On to `O=C=NCCCCCCN=C=O`, for which the Potency entry in experiment [1], in experiment [2], in [9], in experiment [8], in experiment [4] and in experiment [6] was “inactive” each time. Besides, the outcome in experiment [5] was inactive.

`Cc1cc(C)c(C)cc1C`: the Potency result in experiment [1], in [2], in experiment [8], in experiment [4] and in experiment [6] was “inactive” each time. In addition, the result in experiment [3] and in experiment [5] was inactive.

Take `CCCCC(CC)COC(=O)CS` (stereo not given): the Potency entry in experiment [1], in [2], in [9], in experiment [8] and in experiment [4] was “inactive” in each case. In addition, the outcome in experiment [5] was inactive.

Turning to `Cc1ccc(N(C)C)cc1`, the Potency entry in experiment [1], in [2], in experiment [8], in experiment [4], in experiment [10] and in [6] was “inactive” each time. Further, the call in [3] and in [5] was inactive.

Turning to `Cc1occc(=O)c1O`, the Potency entry in experiment [1], in experiment [2], in experiment [9] and in experiment [8] was “inactive” each time. Besides, the outcome in experiment [5] was inactive.

`FC(F)(F)c1ccc(Cl)c(Cl)c1`: the Potency result in [1], in experiment [2], in experiment [9], in experiment [8], in experiment [10] and in experiment [6] was “inactive” in each case. Moreover, the outcome in experiment [5] was inactive.

As for `CC(C)c1ccc(S(=O)(=O)O)cc1`, the Potency entry in [1], in experiment [2], in experiment [9] and in [6] was “inactive” throughout. Moreover, the result in experiment [5] was inactive.

In the case of `O=C(CC(C(=O)OC1CCCCC1)S(=O)(=O)O)OC1CCCCC1` (stereo not given), the Potency result in [1], in experiment [2], in experiment [9] and in experiment [4] was “inactive” in each case. Moreover, the result in [5] was inactive.

With `C#CCN(C)Cc1ccccc1`, the Potency result in experiment [1], in experiment [2], in [9], in [8], in experiment [4] and in experiment [6] was “inactive” throughout. The result in experiment [5] and in experiment [7] was inactive.
